Bioassay records: PubChem, National Center for Advancing Translational Sciences (NCATS)
Sampled rows, rich in hits. Any-hit rate of the full collection: about 8.9%.
IMPase Li cell: membrane-permeable IMPase blocker, potentiated with lithium | CHO-M1 cells, IP1 TR-FRET (IP-One), carbachol + lithium | Potency, µM (top dose mostly 59.4 µM), for inactives: at the highest dose activity, negative = IMPase inhibition, hits mostly inhibitors | 210,000 tested, 0.35% active;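 further: IP1 builds up when IMPase is blocked and the TR-FRET signal falls; potency means the concentration at half of the fitted maximal effect; plate controls were basal vehicle for no effect and high inhibitor control for full effect; nearly all actives have a fitted effect of over 50% in size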
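IP1 accumulation measured by competitive TR-FRET in lysed CHO-M1 cells after 30 min compound exposure at 37C, with a small lithium addition to potentiate weak responses. Hill-equation AC50 from ratio and donor-channel data.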
ALDH1A1 block: ALDH1A1 (human) enzyme inhibition | 220,000 tested, 7.3% active | Potency, µM (top dose mostly 75.3 µM), for the others: at the top dose activity, negative = inhibition, actives largely listed as inhibitors | P00352 | Purified ALDH1A1, NADH fluorescence, propionaldehyde substrate; active means well fitted inhibition curve with a large enough effect, not every such curve was filed as active; inconclusive means small, poorly fitted or top-dose-only effect, or another doubt; inactive means no such curve, though single readings can be large or run the other way;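 further: potency means the concentration at half of the fitted maximal effect; plate controls were no enzyme wells and a reference inhibitor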
12-hLO inh: blocks human 12-lipoxygenase activity. Potency, µM (doses to about 57.1 µM), for the others: at the highest dose activity change, negative = inhibition, actives largely listed as inhibitors. AID 1452. purified 12-hLO, xylenol orange hydroperoxide absorbance. 150,000 tested, 0.12% active; further: potency means the concentration at half of the fitted maximal effect; nearly all actives have a fitted effect of over 55% in size
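Hydroperoxide output read as Fe(III)-xylenol orange absorbance, 573-to-405 nm ratio, after 30 min reaction with 40 uM arachidonic acid. Enzyme: 150 nM purified human 12hLO, 15 min compound preincubation; 25 mM Hepes pH 7.0, room temperature.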
NPSR antag: blocks cAMP signaling of the human neuropeptide S receptor; AID 1461; CHO-NPSR cells, cAMP TR-FRET, antagonist mode; Q6W5P4; 220,000 tested, 1% active; Potency, µM (top dose mostly 38.3 µM), for inactives: at the top dose activity change, negative = inhibition, actives largely listed as inhibitors; further: potency means the concentration at half of the fitted maximal effect; nearly all actives have a fitted effect of over 50% in size
Target sequence (Q6W5P4 whole entry, looked up): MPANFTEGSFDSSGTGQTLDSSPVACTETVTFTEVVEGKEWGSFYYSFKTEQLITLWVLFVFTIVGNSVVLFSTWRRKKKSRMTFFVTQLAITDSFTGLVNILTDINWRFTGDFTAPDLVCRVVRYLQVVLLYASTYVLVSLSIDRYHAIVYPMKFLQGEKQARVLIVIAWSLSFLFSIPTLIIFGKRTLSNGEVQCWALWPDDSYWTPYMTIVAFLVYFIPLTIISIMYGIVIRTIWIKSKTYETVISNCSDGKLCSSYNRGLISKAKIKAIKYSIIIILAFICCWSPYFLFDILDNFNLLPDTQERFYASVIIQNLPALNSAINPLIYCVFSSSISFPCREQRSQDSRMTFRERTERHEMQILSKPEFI
IMPase cell inh: membrane-permeable compound that blocks inositol monophosphatase; P97697; CHO-M1 cells, IP1 accumulation, HTRF TR-FRET ratio; inhibition (IP1 accumulation), % at 46.1 µM; 120,000 tested, under 10 active; AID 901; active means well fitted curve in the direction sought with a large enough effect in the signal ratio, not every such curve was filed as active; inconclusive means small, poorly fitted or top-dose-only effect, or a change in a side signal; inactive means no such curve, though single readings can be large or run the other way; the % refers to the signal ratio;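 further: cells stimulated with carbachol in lithium chloride buffer; plate controls were DMSO basal wells for no effect and reference inhibitor wells for full effect; higher means more IMPase inhibition seen as more IP1 and lower FRET ratio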
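Seeded CHO-M1 cells were dosed with compound at up to 46 uM, stimulated with carbachol for 30 min, then lysed in IP-One detection reagents. Higher IP1 lowers the TR-FRET signal.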
HPGD block: HPGD (human) dehydrogenase inhibition. 150,000 tested, 4.3% active. Potency, µM, for inactives: at the top dose activity change, negative = inhibition, hits mostly inhibitors. purified HPGD, NADH fluorescence kinetic, PGE2 substrate; active means well fitted inhibition curve with a large enough effect, not every such curve was filed as active; inconclusive means small, poorly fitted or top-dose-only effect, or another doubt; inactive means no such curve, though single readings can be large or run the other way; further: potency means the concentration at half of the fitted maximal effect
Target sequence (P15428 whole entry, looked up): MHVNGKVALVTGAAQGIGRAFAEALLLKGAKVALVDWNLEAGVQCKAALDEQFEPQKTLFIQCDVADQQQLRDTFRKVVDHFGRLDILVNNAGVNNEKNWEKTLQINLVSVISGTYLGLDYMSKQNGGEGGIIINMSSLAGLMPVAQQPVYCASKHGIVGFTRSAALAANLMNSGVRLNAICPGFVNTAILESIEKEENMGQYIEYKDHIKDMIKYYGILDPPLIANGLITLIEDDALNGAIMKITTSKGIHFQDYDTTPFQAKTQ
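NADH formation kinetics: reaction with 30 uM PGE2 and 1 mM NAD+ (final), 20 nM enzyme, Tris-HCl pH 8 with Tween 20, after 15 min compound preincubation at room temperature. Fluorescence change, last versus first of five reads.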
Active calls of the source: *; ? = inconclusive; . = no result given; [ ] = another dose, or the depositor's remark. Unless noted, the call rests on the fitted dose curve; in most records, active means well fitted curve in the direction sought with a large enough effect; inconclusive means small, poorly fitted or top-dose-only effect, or another doubt; inactive means no such curve, though single readings can be large; an effect the other way counts as inactive or inconclusive. Unless noted, on the % scale 0 is the no-effect control and ±100 the full control effect.

SMILES	IMPase Li cell	ALDH1A1 block	12-hLO inh	NPSR antag	IMPase cell inh	HPGD block
CCSc1ccccc1C(=O)NCc1ccco1	-5%[38.3 µM]	2%	5%	-4%[46.1 µM]	-3	13µM*
COC(=O)CSc1nnc(-c2ccco2)n1Cc1ccco1	11%[38.3 µM]	14µM*	-3%	2%[46.1 µM]	-1	-20%
CS(=O)(=O)N(Cc1ccco1)CC(O)Cn1cc(C=O)c2ccccc21 (stereo not drawn)	16%[38.3 µM]	1.3µM*	13%	-11%[46.1 µM]	-10	-25%
COc1ccc(C(=O)N2CCC(C(=O)Nc3ccc(OC)c(OC)c3)CC2)cc1	-2%[38.3 µM]	?	-1%	-11%[46.1 µM]	2	-28%
COc1ccc(NC(=O)CC2Nc3ccccc3NC2=O)cc1 (stereo not drawn)	.	.	.	.	-9	.
Cc1cc(=O)n(C)c(=O)n1CCCCCOc1cccc([N+](=O)[O-])c1	22%[38.3 µM]	-7%	1%	-5%[46.1 µM]	14	-23%
O=C(c1ccc(C#CC2(O)CCCCC2)cc1)N1CCOCC1	32%[38.3 µM]	-11%	-7%	-2%[46.1 µM]	?	14µM*
O=S(=O)(Nc1ccc(N=Nc2ccc(O)c3ccccc23)cc1)c1ccccc1	20%	-1%	-10%	?	.	32µM*
Cc1cc(C)n(C(=O)CCC(=O)NCc2ccccc2)n1	-13%[38.3 µM]	?	-4%	-9%[46.1 µM]	3	-10%
CCn1c(=O)c(C(=O)Nc2nc3ccccc3[nH]2)c(O)c2ccccc21	4%[38.3 µM]	9%	-7%	3.2µM*	4	-7%
COc1cc(C(c2c(C)[nH][nH]c2=O)c2c(C)[nH][nH]c2=O)ccc1OS(=O)(=O)c1ccc(C)cc1	21%[38.3 µM]	-5%	-5%	-6%[46.1 µM]	3	-5%
Cc1ccc(/C=C/C(=O)Nc2ccc([N+](=O)[O-])cc2)o1	.	12µM*	?	-22%[46.1 µM]	-9	.
COCCOC(=O)C1=C(C)OC(N)=C(C#N)C1c1ccc2c(c1)OCO2 (stereo not drawn)	36%[38.3 µM]	13µM*	-23%	5%[46.1 µM]	3	32µM*
COc1cccc(N=Nc2c(N)[nH][nH]c2=O)c1	24%	-1%	-5%	-38%	.	-25%
Cc1ccc(S(=O)(=O)N2CCCC2C(=O)NC2CCCCC2)cc1 (stereo not drawn)	4%[38.3 µM]	0%	0%	-5%[46.1 µM]	5	-1%
Cc1onc(-c2ccccc2)c1C(=O)Nc1ccc(-c2nnc3n2CCCCC3)cc1	1%[38.3 µM]	3%	-3%	-16%[46.1 µM]	9	7.1µM*
CCC(C)(C)n1nnnc1CN1CCN(C(c2ccccc2)c2ccccc2)CC1	13%	25µM*	0%	?	?	-12%
Cc1ccc(NC2Sc3ccccc3NC2=O)cc1 (stereo not drawn)	8%	25µM*	.	-8%	.	.
O=C(COc1ccc(Cl)cc1)N1CCN(c2ccc([N+](=O)[O-])c(N3CCCCC3)c2)CC1	-21%	2.5µM*	-4%	-35%[46.1 µM]	0	-9%
O=C(Cc1ccc(Cl)cc1)NC1CC1	-7%	8%	.	8%	.	.
CCC(=O)N/N=C(\C)CC(=O)Nc1ccc(F)cc1	6%	11%	.	15%	.	.
CC1(C)CC(=O)C(C2C3=C(CC(C)(C)CC3=O)Oc3ccccc32)=C(O)C1 (stereo not drawn)	1%[38.3 µM]	28µM*	0%	-13%[46.1 µM]	0	-8%
COc1ccc(CN2CCc3cc(OC)c(OC)cc3C2)cc1O	6%	-11%	.	-6%	.	.
CCCCNS(=O)(=O)c1ccc2nc(SCC(=O)c3ccccc3OC)[nH]c2c1	7%[38.3 µM]	?	-4%	-23%[46.1 µM]	2	28µM*
O=C(Oc1cccc2c(OC(=O)N3CCOCC3)cccc12)N1CCOCC1	-1%[38.3 µM]	0%	-2%	-6%[46.1 µM]	4	-4%
SMILES	IMPase Li cell	ALDH1A1 block	12-hLO inh	NPSR antag	IMPase cell inh	HPGD block
COCCCNC(=S)Nc1ccccc1[N+](=O)[O-]	-2%	22µM*	.	-1%	.	.
CSCC(=O)N1CCCC(CNC(=O)c2ccc(-c3ccccc3)cc2)C1 (stereo not drawn)	2%	4µM*	.	30%	.	.
COc1ccc(CCNC(=O)CCn2c(SCC#N)nc3ccccc3c2=O)cc1OC	-20%[38.3 µM]	20µM*	-3%	?	10	-2%
COc1ccccc1NC(=O)COc1ccc(/C=N/NS(=O)(=O)c2ccc(C)cc2)cc1	14%[38.3 µM]	?	-19%	?	?	16µM*
O=C(O)c1ccc2c(c1)ncn2C1CCCCC1	23%[38.3 µM]	-4%	0%	-5%[46.1 µM]	3[1.84 µM]	-11%
COC(=O)c1sc(NC(=O)c2c(OC)cccc2OC)c(C#N)c1C	11µM*	?	.	51%	.	.
O=c1cc(CSc2nnc(-c3cccs3)n2Cc2ccccc2)nc2sc3ccccc3n12	6%[38.3 µM]	7.9µM*	-11%	-18%[46.1 µM]	1	-6%
COCCCNC(=S)Nc1cccc(SC)c1	.	.	.	5%	.	.
O=C(Nc1cc(S(=O)(=O)N2CCOCC2)ccc1N1CCCC1)c1cc(=O)[nH]c2ccccc12	.	.	.	-1%	.	.
CCN(CC)C(=O)CSC1=C(C#N)C(c2ccco2)C(C(=O)OCCOC)=C(C)N1 (stereo not drawn)	9%	?	5%	-7%	.	?
COc1ccc(NC(=S)c2ccncc2)cc1	-2%	-1%	-2%	10%	.	-5%
Cc1nc(-c2nc(-c3c(C(=O)NN)noc3C)cs2)cs1	2%	-9%	.	4%	.	.
O=C(N/N=C/c1ccc([N+](=O)[O-])o1)c1ccncc1	.	-4%	.	28%	.	.
COc1ccc(NC(=O)C2C3CCC4C(CCC32)C4(Cl)Cl)cc1 (stereo not drawn)	1%	-1%	-2%	14%	.	-11%
CC(C)(C)OC(=O)NC(CC(=O)OCc1ccccc1)C(=O)O (stereo not drawn)	.	.	.	-4%	.	.
O=C(OCn1nnc2ccccc2c1=O)c1cc(-c2ccccc2)nc2ccccc12	-6%	?	4%	-15%	6	?
COc1cc(Cl)c(C)cc1NC(=S)NN	1%	11µM*	.	6%	.	.
C/C(=N\NC(=S)NC(C)C)c1cccc([N+](=O)[O-])c1	-3%	-2%	-27%	-18%	.	-11%
Cn1c(SCC(=O)c2ccc3c(c2)OCO3)nnc1C1COc2ccccc2O1 (stereo not drawn)	-1%	?	1%	?	3	-23%
C=CCn1c(O)c(N=O)c2cc(C)ccc21	-13%	-13%	.	-5%	.	.
O=S(=O)(NC1CCc2ccccc21)c1ccc(S(=O)(=O)N2CCCC2)cc1 (stereo not drawn)	24%[38.3 µM]	14µM*	-4%	?	13	-7%
Cc1ccc(C(=O)CC2(O)C(=O)N(Cc3ccccc3)c3ccccc32)c(C)c1 (stereo not drawn)	.	.	.	.	8	.
CCOC(=S)N/C(=N\S(=O)(=O)c1ccccc1)c1ccccc1	-5%	11µM*	-4%	9%[46.1 µM]	13	?
CN(C)S(=O)(=O)Oc1cccc(C(=O)Nc2cccc(Cl)c2)c1	13%[38.3 µM]	0.79µM*	-8%	-6%[46.1 µM]	9	-22%
